From PubChem BioAssay AID485364 (National Center for Advancing Translational Sciences (NCATS), 2010)
Several values for one entry are separate records, joined by “and”; a condition that tells them apart may be missing. Equal entries are not always repeated. Out of some 360,000 compounds screened, about 11,000 (3.1%) were called active. Roughly 4% stayed inconclusive and do not appear here. The full list was thinned out, with actives kept by preference. Values without a mark were called inactive. The call rests on the fitted dose curve; in most records, active means well fitted inhibition curve with a large enough effect; inconclusive means small, poorly fitted or top-dose-only effect; inactive means no such curve, though single readings can be large or run the other way.

Biological target: Schistosoma mansoni thioredoxin glutathione reductase (TGR) (UniProt Q962Y6)
Experiment: qHTS Assay for the Inhibitors of Schistosoma Mansoni Peroxiredoxins; further: nearly all actives have a fitted effect of over 60% in size
Settings: purified TGR, DTNB reduction, TNB absorbance 405 nm; series mostly up to 114 µM; activity change, negative = inhibition: at the top concentration
Outline: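 TGR 20 nM + NADPH 100 uM (dispensed conc.), cpd preinc 15 min RT; start with NADPH (500 uM addition) then DTNB (15 mM addition). Kinetic TNB absorbance, 405 nm filter. Four-parameter Hill fit across titration.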
On the % scale 0 is the no-effect control and ±100 the full control effect; potency means the concentration at half of the fitted maximal effect.

Structure (SMILES) | activity change, negative = inhibition | Potency
O=[N+]([O-])c1cc(S(=O)(=O)N2CCCC2)ccc1NN=C1CCCC1 | -14.2% | –
CN1C(=O)c2ccccc2Sc2ccc(NC(=O)Cc3ccc(Cl)cc3)cc21 | 2.52% | –
CCc1ccc(C(=O)CC2(O)C(=O)N(CCc3ccccc3)c3ccc(Br)cc32)cc1 (centres undefined) | 6.62% | –
CCOc1ccc(N2C(=O)CN(c3cccc4ccccc34)C2=S)cc1 | -0.257% | –
Cc1cccc(NC(=O)c2cc3c(C)nn(-c4ccccc4)c3s2)c1 | 2.56% | –
CN(Cc1cccs1)C(=O)Cc1c[nH]c2ccccc12 | 1.04% | –
Cc1ccc(-c2csc3nnc(SCC(=O)NCc4ccco4)n23)cc1 | -32.7% | –
CC(C)Cn1c(C2CC(=O)N(c3ccccc3Cl)C2)nc2ccccc21 (centres undefined) | -1.77% | –
CCOCCCNC(=S)Nc1ccc2nc(N3CCN(CC)CC3)cc(C)c2c1 | – | 50.1 µM (active)
Fc1cccc(Cl)c1CSc1ccc(-c2ccco2)nn1 | – | 17.8 µM (active)
Cc1c(NC(=O)Nc2cccc([N+](=O)[O-])c2)c(=O)n(-c2ccccc2)n1C | -26.1% | –
CCOC(=O)c1ccc(COC(=O)CCc2nc(-c3ccccc3)c(-c3ccccc3)o2)cc1 | 2.19% | –
O=C(CCS(=O)(=O)c1ccc2c(c1)NC(=O)CO2)Nc1cccc(C(F)(F)F)c1 | -1.11% | –
Cc1ccc(N2C(=O)CC(Sc3ncn[nH]3)C2=O)cc1 (centres undefined) | – | 0.447 µM (active)
COc1cc(/C=N/O)cc(Br)c1OS(=O)(=O)c1ccc(C)cc1 | 12.5% | –
O=C(Nc1cc(C(F)(F)F)ccc1Cl)c1ccc2c(c1)CCN2S(=O)(=O)c1ccccc1 | 3.48% | –
Cc1ccc(S(=O)(=O)NCCSc2ccccc2)cc1[N+](=O)[O-] | 4.17% | –
Cc1nc2ccccc2c(-c2ccccc2)c1C(=O)c1ccccc1 | -13.7% | –
O=C(NCCc1ccccc1)C(=O)NCC(c1ccco1)S(=O)(=O)c1ccccc1 (centres undefined) | -18.7% | –
CCN(C(=O)CSc1nnc(C)n2c1cc1occc12)c1ccccc1 | -20% | –
CCc1ccc(NC(=O)CCS(=O)(=O)c2cc3c(cc2Cl)NC(=O)CO3)cc1 | 5.86% | –
COc1cc(C(c2c(NC(=O)c3ccco3)sc(C)c2C)N2CCOCC2)cc(OC)c1OC (centres undefined) | -35.7% | –
O=C(Nc1ncc2c(n1)CC(c1ccco1)CC2=O)c1ccc(Cl)cc1 (centres undefined) | – | 44.7 µM (active)
CCOC(=O)c1ccccc1NC(=O)c1sc2nc(-c3ccc(F)cc3)cn2c1C | 1.27% | –
Cc1cc2c(cc1C)C(c1cccc(OC(C)C)c1)CC(=O)N2 (centres undefined) | 8.08% | –

Structure (SMILES) | activity change, negative = inhibition | Potency
CCn1c(SC)nc(O)c(C(c2ccc(OC)c(O)c2)c2c(O)nc(SC)n(CC)c2=O)c1=O | – | 3.98 µM (active)
COc1cccc(CNC(=O)c2ccc3c(c2)N(Cc2ccc(C(F)(F)F)cc2)C(=O)c2ccccc2S3)c1OC | 0.85% | –
O=C1CSC(=S)N1/N=C/c1ccc(O)c([N+](=O)[O-])c1 | – | 3.55 µM (active)
CC(=O)N1CCCc2ccc(NS(=O)(=O)c3ccc(F)cc3F)cc21 | -1.51% | –
COC(=O)c1cc(C(=O)N(Cc2ccccc2)c2ccccn2)cc([N+](=O)[O-])c1 | -1.34% | –
COc1ccccc1OCC(=O)O/N=C(\N)c1ccccn1 | 11.4% | –
CCc1ccccc1N1CC(c2nc3ccccc3n2CCCCOc2ccccc2)CC1=O (centres undefined) | 5.87% | –
Cc1oc(-c2ccccc2Cl)[n+]([O-])c1C | – | 31.6 µM (active)
O=C(CCN1CCCCC1)NCC(=O)Nc1ccc(Br)cc1C(=O)c1ccccc1 | -5.15% | –
CCOC(=O)c1ccc(-n2c(CCC(=O)O)ccc2-c2ccccc2)cc1 | – | 28.2 µM (active) and 50.1 µM (active)
COC(=O)c1ccccc1NC(=O)c1cncc(Br)c1 | -12.6% | –
O=C(N/N=C/C=C/c1ccco1)c1cccs1 | – | 3.55 µM (active)
COc1cc(C(=O)NCCS(=O)(=O)N2CCN(c3ccccc3)CC2)cc(OC)c1OC | 7.43% | –
COc1ccc(C)cc1NC(=O)CCc1c(C)nn(-c2ccc(N3CCOCC3)nn2)c1C | -3.54% | –
Cc1cc(NC(=O)CCS(=O)(=O)c2ccc(F)cc2)no1 | – | 17.8 µM (active)
COc1ccc(N2CCN(C3CC(=O)N(c4ccc5c(c4)OCCO5)C3=O)CC2)cc1 (centres undefined) | 15.7% | –
CC(C)NC(=O)c1nn(-c2ccccc2F)nc1CO | 8.65% | –
COC(=O)c1ccccc1NC(=O)Cc1ccccc1OC | 0.626% | –
CCOc1ccc(NC(=O)c2c(NC(=O)Cc3ccccc3)sc3c2CCC(C)C3)cc1 (centres undefined) | -1.16% | –
Cc1ccccc1-n1nc(C)c2c1N=C1C(Cl)=CC(Cl)=CN1C2c1ccc(C(=O)O)cc1 (centres undefined) | – | 35.5 µM (active)
CCC1=Nc2cc(C(=O)NCC(C)c3ccccc3)ccc2Sc2ccc(C)cc21 (centres undefined) | 4.73% | –
Cc1c(-c2ccccc2)n[nH]c1C(=O)N=Nc1c(O)[nH]c2ccccc12 | 5.01% | –
CC(=O)Nc1cccc(NC(=O)CSc2nccn2Cc2ccc3c(c2)OCO3)c1 | 0.562% | –
CNC(=O)c1ccc(-c2nc(CN3CCc4ccccc43)c(C)o2)cc1 | -4.91% | –
